# Screening results (PubChem)
# Bead autofluor: compound fluorescence in toxin protease inhibitor counterscreen; 360,000 compounds, 3.1% hits; fluorescence intensity (test concentration not listed); AID 624483; compound autofluorescence counterscreen, microsphere flow cytometry; hits give high values; in the data active = fluorescence intensity above about 16000; inconclusive = no clear call, values can overlap the other calls
# BoNT-F LC inh: BoNT F light chain protease inhibition; 360,000 compounds, 0.22% hits; inhibition, % at 10 µM; Multiplex microsphere protease cleavage assay, flow cytometry; in the data active = inhibition above about 35%, passing the limit was not always enough; inconclusive = no clear call, values can overlap the other calls; note: plate controls were buffer without enzyme for full effect and enzyme alone for no effect
# MazF activator: MazEF (E. coli) toxin RNase activation; 350,000 compounds, 0.32% hits; FAM/BHQ RNA-DNA oligo cleavage fluorescence, 5 h; activation, % at 20 µM; in the data active = activation above about 50%
# Anthrax LF inh2: blocks Bacillus anthracis lethal factor protease | P15917 | multiplex microsphere protease cleavage assay, LF | inhibition, % at 10 µM | 360,000 compounds, 0.12% hits | AID 588501; note: plate controls were buffer without enzyme for full effect and enzyme alone for no effect
# Target sequence (P15917 whole entry, looked up): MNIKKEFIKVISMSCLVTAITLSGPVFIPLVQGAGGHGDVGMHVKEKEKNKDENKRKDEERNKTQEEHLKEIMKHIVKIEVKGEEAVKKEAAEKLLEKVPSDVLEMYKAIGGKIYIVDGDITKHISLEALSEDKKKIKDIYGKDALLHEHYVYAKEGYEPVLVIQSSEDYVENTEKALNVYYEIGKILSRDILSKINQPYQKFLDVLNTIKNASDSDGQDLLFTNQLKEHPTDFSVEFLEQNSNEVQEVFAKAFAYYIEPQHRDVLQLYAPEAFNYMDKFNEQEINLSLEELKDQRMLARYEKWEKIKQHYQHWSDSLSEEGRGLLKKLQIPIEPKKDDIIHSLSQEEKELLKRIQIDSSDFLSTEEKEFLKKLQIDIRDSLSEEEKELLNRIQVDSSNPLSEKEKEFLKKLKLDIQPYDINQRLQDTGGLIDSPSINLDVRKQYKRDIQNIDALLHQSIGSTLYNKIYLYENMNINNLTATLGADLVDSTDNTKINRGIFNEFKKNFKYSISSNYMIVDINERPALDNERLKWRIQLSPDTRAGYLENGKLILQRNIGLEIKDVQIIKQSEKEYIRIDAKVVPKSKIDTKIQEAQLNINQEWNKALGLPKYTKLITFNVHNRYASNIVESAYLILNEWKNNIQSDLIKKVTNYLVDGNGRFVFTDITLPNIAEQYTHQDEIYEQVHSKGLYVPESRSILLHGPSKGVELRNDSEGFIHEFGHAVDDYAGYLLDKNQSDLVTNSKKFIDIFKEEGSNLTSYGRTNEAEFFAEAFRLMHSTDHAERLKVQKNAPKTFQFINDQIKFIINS
# PfHsp40 yeast: rescue of PfHsp40-mediated yeast toxicity | S. cerevisiae expressing PfHsp40, growth rescue, ATP luminescence | growth rescue, % at 12.5 µM | 340,000 compounds, 0.68% hits; in the data active = growth rescue above about 28%, passing the limit was not always enough; inconclusive = no clear call, values can overlap the other calls;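 note: yeast W303a lacking pdr1 and pdr3 grown in galactose medium; growth measured after three days at 30 °C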
# BoNT A protease: BoNT A light chain protease inhibition; multiplex microsphere protease substrate cleavage, flow cytometry; inhibition, % at 10 µM; AID 588499; 360,000 compounds, 0.17% hits; note: plate controls were buffer without enzyme for full effect and enzyme alone for no effect
# Numbers without * were called inactive; ? = inconclusive; · = no result shown; + = active, no number. The list is not random: actives were taken first. Their share in the collection is about 4.3%. Cut-off read from the data, not from the text of the source, unless noted: active = inhibition above about 30%; inconclusive = no clear call, values can overlap the other calls; inactive = below that.
SMILES,Bead autofluor,BoNT-F LC inh,MazF activator,Anthrax LF inh2,PfHsp40 yeast,BoNT A protease
CCN(CC)Cc1c(O)ccc2occ(C(=O)c3ccccc3)c12,3587,?,5,-3,-1,3
COc1ccc(CNC(=O)C(C#N)c2nc3ccccc3nc2N2CCCC2)cc1 (stereo unspecified),2682,-4,+,3,-2,1
C(=N\Nc1nncc2ccccc12)/c1ccccn1,4339,-5,2,-5,413*,-1
CCN(CC)CCNC(=O)Cc1nn(CC)c(=O)c2ccccc12,10982,3,2,0,-1,0
COc1cc([N+](=O)[O-])ccc1NC(=O)NNC(=O)c1sccc1C,5158,3,5,-1,-1,0
Cn1c(=O)n(C)c2cc([N+](=O)[O-])c(N3CCN(S(=O)(=O)c4ccc(C(C)(C)C)cc4)CC3)cc21,11660,-2,-12,-4,0,0
CC(C)C(=O)Nc1cccc(-c2cnc3ccccc3n2)c1,20196*,0,-3,-1,3,2
COc1cc2c(cc1OC)C(C)N(S(=O)(=O)c1ccc(Cl)nc1)CC2 (stereo unspecified),4919,-6,5,-4,0,-3
Cn1cc(C(=O)NCCN2CCN(c3cccc(Cl)c3)CC2)c2c3ccccc3n(C)c2c1=O,23347*,-2,3,-3,0,-1
O=C(COC(=O)c1ccc(S(=O)(=O)NCc2ccco2)cc1)Nc1ccccc1OC(F)F,3950,-2,2,-3,0,0
Cc1ccc(N=C/C(C(=O)C(F)(F)F)=C(\O)c2cccs2)cc1,3838,10,-2,2,1,1
Cc1ccc(-c2noc(CCCC(=O)NCC3CCCO3)n2)cc1 (stereo unspecified),4915,8,-1,2,1,2
Cc1cc(C)c(NC(=O)CN(C)CC(=O)N(C)CC(=O)Nc2c(Cl)cccc2Cl)c(C)c1,?,3,0,-3,-1,-4
COCCNc1ncnc2c1ncn2[C@H]1CN(Cc2ccncc2)C[C@@H](CO)O1,2902,0,·,1,·,0
Cc1nnc(NC(=O)C2CCCN(c3ncccn3)C2)s1 (stereo unspecified),22811*,-2,0,-6,1,-2
O=C1NCC(CN(c2ccccc2)c2ccccc2)O1 (stereo unspecified),19299*,4,0,-3,-1,3
Cc1c(Cl)cccc1NC(=O)Cn1c(CCC(=O)O)ccc1-c1ccccc1,4011,48*,6,-12,0,-2
CCOC(=O)CN1CCS(=O)(=O)CC1,4294,0,1,-3,0,-1
Cc1coc2c(C)c3oc(=O)c(CCC(=O)NCCC(=O)O)c(C)c3cc12,3846,-16,3,14,-2,-2
Cc1ccc(C(C[N+](=O)[O-])c2c(N)n(C)c(=O)n(C)c2=O)cc1 (stereo unspecified),·,·,9,·,364*,·
COc1cc(/C=C2/N=C(C3CCCCC3)OC2=O)cc(OC)c1OC,20975*,1,3,-4,-1,?
NC(=N\N=CCc1ccccc1)/C(N)=N/N=CCc1ccccc1,3761,-7,2,-9,0,1
O=C(Nc1ccc(S(=O)(=O)Nc2ccccc2F)cc1)N1CCCCC1,6059,-4,-10,-2,-1,-2
Cc1ccc(NC(=O)N/C=C/c2ccco2)cc1C,21513*,-2,11,2,2,?
CC(C)CN(CC(C)C)C(=O)CN1C(=O)NC2(CCCc3ccccc32)C1=O (stereo unspecified),3146,-34,4,-8,0,-7
SMILES,Bead autofluor,BoNT-F LC inh,MazF activator,Anthrax LF inh2,PfHsp40 yeast,BoNT A protease
O=C(Nc1cccnc1)c1ccc2c(c1)C(=O)N(Cc1cccnc1)C2=O,23004*,-2,3,-1,-1,0
Cc1ccc(C=C2C(=O)c3ccccc3C2=O)o1,8062,-13,91*,-10,0,-2
O=C(Oc1cccnc1)c1cc(S(=O)(=O)N2CCCCC2)ccc1Cl,21012*,7,6,0,12,5
Cc1noc(C)c1COc1ccc(C(=O)OC(C)C(=O)Nc2ccc(N3CCOCC3)cc2)cc1 (stereo unspecified),3507,-3,10,-6,67*,0
COc1ccccc1C/C(N)=N/OC(=O)COc1cccc2ccccc12,21885*,1,-6,-12,4,4
COc1ccc(-c2[nH]ncc2N=Nc2ccccc2)cc1,4439,-2,9,-7,50*,-1
O=C(CCNS(=O)(=O)c1ccc(Br)cc1)N1CCN(c2ccccc2O)CC1,?,0,4,3,3,0
